± gives the standard deviation of the averaged measurements.
What was measured:
Test in all cases: cell viability (% of vehicle); higher = less cytotoxic
Conditions in all cases: 10 µM; 72 h
HCI01 = test system: HCI01 (cells of a triple-negative basal-like breast cancer xenograft)
HCI03 = test system: HCI03 (cells of an ER-positive luminal breast cancer xenograft)
HCI09 = test system: HCI09 (cells of a triple-negative luminal androgen receptor type breast cancer xenograft)
HCI11 = test system: HCI11 (cells of an ER-positive luminal breast cancer xenograft)
HCI13 = test system: HCI13 (cells of an ER-positive luminal breast cancer xenograft)
HCI16 = test system: HCI16 (cells of a triple-negative basal-like breast cancer xenograft)
UCD52 = test system: UCD52 (cells of a triple-negative basal-like breast cancer xenograft)
WHIM2 = test system: WHIM2 (cells of a triple-negative basal-like breast cancer xenograft)
WHIM30 = test system: WHIM30 (cells of a triple-negative basal-like breast cancer xenograft)
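Note: PDX cells carrying CMV promoter-driven luciferase, viability read as total photon flux per second by IVIS imaging following D-luciferin, vehicle control 0.1% DMSO.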

Row | Structure (SMILES) | cell viability (HCI01) | cell viability (HCI03) | cell viability (HCI09) | cell viability (HCI11) | cell viability (HCI13) | cell viability (HCI16) | cell viability (UCD52) | cell viability (WHIM2) | cell viability (WHIM30)
1 | Cn1cnc([N+](=O)[O-])c1Sc1ncnc2nc[nH]c12 [Azathioprine] | 98.2 ± 32 | 119 | 106 ± 26 | 87 | 65 ± 8.7 | 151 | 129 ± 18 | 71.1 ± 10 | 110 ± 8.8
2 | CCC1(O)CC2CN(CCc3c([nH]c4ccccc34)C(C(=O)OC)(c3cc4c(cc3OC)N(C)C3C(O)(C(=O)OC)C(OC(C)=O)C5(CC)C=CCN6CCC43C65)C2)C1 (stereo unspecified) [vinblastine] | 123 ± 3.3 | 91.1 | 45.7 ± 42 | 96.2 | 37.6 ± 3.4 | 164 | 68 ± 10 | 80.7 ± 22 | 124 ± 17
3 | Cl.O=c1n(CCCN2CCN(c3cccc(Cl)c3)CC2)nc2ccccn12 [Trazodone HCl] | 112 ± 11 | 123 | 95.5 ± 16 | 101 | 104 ± 9.6 | 148 | 89.05 ± 0.23 | 105 ± 23 | 192 ± 16
4 | CCCS(=O)c1ccc2nc(NC(=O)OC)[nH]c2c1 (stereo unspecified) [Albendazole Oxide] | 115 ± 11 | 144 | 110 ± 35 | 105 | 68.2 ± 9.5 | 106 | 103 ± 11 | 112 ± 34 | 141.6 ± 1.2
5 | Cc1nnc(NS(=O)(=O)c2ccc(N)cc2)s1 [Sulfamethizole] | 102 ± 17 | 119 | 91.2 ± 4.5 | 87 | 89.2 ± 14 | 114 | 81.2 ± 3.9 | 91.3 ± 4.2 | 88.3 ± 5
6 | CC(C)Cc1ccc(C(C)C(=O)O)cc1 (stereo unspecified) [Ibuprofen] | 124 ± 28 | 115 | 110 ± 24 | 104 | 133 ± 7.1 | 90.2 | 88.9 ± 4.3 | 102 ± 13 | 104 ± 4.4
7 | Cl.N=C(N)N [Guanidine HCl] | 77.2 ± 10 | 96.3 | 96.5 ± 9.5 | 85.6 | 125 ± 4.1 | 126 | 79.1 ± 8.1 | 97.7 ± 5.6 | 135 ± 2.3
8 | CC(=O)OC1CC2CCC3C(CCC4(C)C3CC([N+]3(C)CCCCC3)C4OC(C)=O)C2(C)CC1N1CCCCC1.[Br-] (stereo unspecified) [Vecuronium Bromide] | 84.7 ± 11 | 146 | 90.5 ± 0.71 | 105 | 110 ± 14 | 93.9 | 87.7 ± 8.1 | 80.9 ± 7.3 | 155 ± 3.4
9 | N#Cc1ccc(C(c2ccc(C#N)cc2)n2cncn2)cc1 [Letrozole] | 111 ± 7.6 | 99.1 | 98.4 ± 3.9 | 102 | 88.2 ± 5.6 | 99.1 | 126 ± 15 | 73.7 ± 21 | 126 ± 8.4
10 | CCOC(=O)C1=CC(OC(CC)CC)C(NC(C)=O)C(N)C1.O=P(O)(O)O (stereo unspecified) [Oseltamivir phosphate] | 111 ± 30 | 126 | 93.5 ± 5.9 | 95.4 | 93.1 ± 9 | 124 | 105 ± 16 | 98.9 ± 12 | 113 ± 1.6
11 | O=S(=O)([O-])CCSSCCS(=O)(=O)[O-].[Na+].[Na+] [Dimesna] | 111 ± 23 | 150 | 97 ± 6.5 | 103 | 122 ± 15 | 124 | 111 ± 8.6 | 128 ± 9.9 | 125 ± 12
12 | Cl.N#Cc1ccc2[nH]cc(CCCCN3CCN(c4ccc5oc(C(N)=O)cc5c4)CC3)c2c1 [Vilazodone Hydrochloride] | 135 ± 3.5 | 103 | 104 ± 18 | 122 | 113 ± 6.7 | 166 | 111 ± 3.3 | 109 ± 20 | 112 ± 17
13 | Cc1cc(=O)[nH]c(=S)[nH]1 [Methylthiouracil] | 97.2 ± 29 | 119 | 94.7 ± 16 | 93.8 | 119 ± 2.5 | 115 | 92.7 ± 7.9 | 80.6 ± 8.1 | 139 ± 5.5
14 | CCOC(=O)C(CCc1ccccc1)NC1CSC(c2cccs2)CN(CC(=O)O)C1=O.Cl (stereo unspecified) [Temocapril HCl] | 80.7 ± 40 | 103 | 106 ± 31 | 82.3 | 116 ± 9.8 | 101 | 88.7 ± 3.7 | 99 ± 12 | 114 ± 13
15 | CN(CC=CC#CC(C)(C)C)Cc1cccc2ccccc12 [Terbinafine] | 105 ± 5.9 | 114 | 136 ± 70 | 108 | 111 ± 26 | 139 | 106 ± 3 | 73.1 ± 24 | 117 ± 3.4
16 | Cc1cc(C)c2c(c1)C(N(Cc1cc(C(F)(F)F)cc(C(F)(F)F)c1)c1nnn(C)n1)CCCN2CC1CCC(C(=O)O)CC1 (stereo unspecified) | 41.2 ± 16 | 135 | 61.9 ± 53 | 98.5 | 51.4 ± 8.7 | 139 | 119 ± 2.1 | 91.8 ± 4.9 | 110 ± 6.3
17 | Br.CN1CCCC1Cc1c[nH]c2ccc(CCS(=O)(=O)c3ccccc3)cc12 (stereo unspecified) [Eletriptan HBr] | 91.4 ± 17 | 108 | 80.12 ± 0.74 | 86.1 | 83.7 ± 7.3 | 113 | 87 ± 9.9 | 83.3 ± 4.5 | 163 ± 24
18 | Cn1c(=O)c2[nH]cnc2n(C)c1=O [Theophylline] | 98.1 ± 19 | 123 | 94 ± 22 | 66.9 | 92.4 ± 1.1 | 117 | 103 ± 5.6 | 86.5 ± 16 | 95.8 ± 16
19 | CN(Cc1cnc2nc(N)nc(N)c2n1)c1ccc(C(=O)NC(CCC(=O)O)C(=O)O)cc1 (stereo unspecified) [Methotrexate] | 101 ± 8.6 | 115 | 91.1 ± 13 | 113 | 104 ± 7.5 | 93.4 | 89.1 ± 8.7 | 101 ± 2.1 | 94.9 ± 13
20 | Cc1cccc(C)c1OCC(C)N.Cl (stereo unspecified) [Mexiletine HCl] | 127 ± 27 | 110 | 120 ± 46 | 123 | 122 ± 26 | 188 | 120 ± 7 | 129 ± 14 | 147 ± 1.7
21 | CN1CCCC[C@H]1CCN1c2ccccc2Sc2ccc(S(C)=O)cc21.O=S(=O)(O)c1ccccc1 (stereo partly specified) [Mesoridazine Besylate] | 115 ± 9.3 | 77.9 | 132 ± 60 | 98.2 | 122 ± 10 | 106 | 95.9 ± 8.8 | 85.8 ± 21 | 103 ± 7.5
22 | Nc1nc(=O)n(C2CSC(CO)O2)cc1F (stereo unspecified) [Emtricitabine] | 105 ± 9.3 | 153 | 104 ± 12 | 107 | 113 ± 11 | 94.6 | 79.81 ± 0.75 | 90 ± 8.8 | 98.1 ± 1.3
23 | COc1ccccc1OCC(O)COC(N)=O (stereo unspecified) [Methyocarbamol] | 148 ± 10 | 132 | 144 ± 44 | 108 | 109 ± 3.5 | 111 | 104 ± 8.4 | 104 ± 27 | 134 ± 2.3
24 | CN(C)C(CCOc1cccc2ccccc12)c1ccccc1.Cl (stereo unspecified) [Dapoxetine HCl] | 87.4 ± 15 | 79.4 | 96.9 ± 11 | 74.2 | 95.1 ± 13 | 70 | 47.9 ± 5.3 | 65.2 ± 12 | 98.4 ± 1.4

— the supplement of paper PMC6992640
